# VDR inh: inhibitors of human vitamin D receptor. Potency, µM, for inactives: max response, negative = inhibition, hits mostly inhibitors. 400,000 compounds, 0.93% hits. VDR-SRC2-3 peptide fluorescence polarization, 2 h; also: % is scaled to controls: 0 for no effect and ±100 for the full control effect
# Target sequence (P11473 whole entry, looked up): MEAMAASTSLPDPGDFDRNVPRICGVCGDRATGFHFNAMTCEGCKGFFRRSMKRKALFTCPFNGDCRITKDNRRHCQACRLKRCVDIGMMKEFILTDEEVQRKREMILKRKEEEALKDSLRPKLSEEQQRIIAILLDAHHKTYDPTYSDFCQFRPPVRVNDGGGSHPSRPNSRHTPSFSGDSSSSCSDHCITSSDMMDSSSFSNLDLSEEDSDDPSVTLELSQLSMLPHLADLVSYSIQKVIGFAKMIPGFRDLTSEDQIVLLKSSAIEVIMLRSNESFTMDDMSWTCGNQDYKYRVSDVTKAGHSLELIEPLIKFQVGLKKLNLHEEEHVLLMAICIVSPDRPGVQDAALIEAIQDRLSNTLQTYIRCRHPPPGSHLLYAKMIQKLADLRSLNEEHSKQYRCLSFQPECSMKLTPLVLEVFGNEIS
#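 FP read-out; VDR + SRC2-3 coactivator peptide; 23 nl compound by pintool; 2 h RT incubation; reagents held at 4 deg C, protected from light.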
# HP1b binding inh: HP1-beta chromodomain-methylated histone interaction inhibition; AlphaScreen HP1-beta / biotin-H3K9me3 peptide binding; Potency, µM (highest dose often 114 µM), without a hit: top-dose activity change, negative = inhibition, hits mostly inhibitors; 390,000 compounds, 0.56% hits; AID 540317; also: nearly all actives have a fitted effect of over 70% in size
#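 AlphaScreen: HP1-beta (50 nM) preformed 30 min with biotin-H3(1-18)K9me3 peptide (50 nM) in PBS pH 7.4, 0.01% Tween-20. Compound added for 30 min at RT, then streptavidin donor/nickel chelate acceptor beads (10 ug/mL) for 30 min.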
# G9a block: G9a (human) methyltransferase inhibition; G9a H3K9 monomethylation, AlphaScreen, 2 h; Potency, µM (top dose mostly 102 µM), inactives show at the top dose activity, negative = inhibition, most hits filed as inhibitors; Q96KQ7; 350,000 compounds, 8.8% hits; also: % is scaled to controls: 0 for no effect and ±100 for the full control effect; nearly all actives have a fitted effect of over 75% in size
# Target sequence (Q96KQ7 913-1193 limits assumed): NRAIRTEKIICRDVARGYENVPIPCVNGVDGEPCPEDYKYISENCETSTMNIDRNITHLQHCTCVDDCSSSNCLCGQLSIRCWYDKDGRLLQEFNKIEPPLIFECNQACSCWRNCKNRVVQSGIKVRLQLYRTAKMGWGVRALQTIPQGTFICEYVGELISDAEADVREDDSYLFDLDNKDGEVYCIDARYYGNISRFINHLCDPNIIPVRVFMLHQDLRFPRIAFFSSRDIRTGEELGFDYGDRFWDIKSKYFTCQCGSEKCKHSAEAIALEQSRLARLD
#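 Enzyme 20 nM + cpd, 15 min RT; add b-H3K9 pep 500 nM / SAM 20 uM; 2 h RT; anti-H3K9me1 Ab 0.5 ug/mL + SA donor / anti-rabbit acceptor beads 20 ug/mL each, 10 min; AlphaScreen read.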
# PLK1 PBD inh: blocks phosphopeptide binding to human PLK1 polo-box domain; 360,000 compounds, 2.8% hits; Potency, µM, inactives show max response, negative = inhibition, usual class: inhibitors; Plk1 PBD binding of FITC phosphopeptide, fluorescence polarization; P53350; also: series mostly up to about 57 µM; % is scaled to controls: 0 for no effect and ±100 for the full control effect; nearly all actives have a fitted effect of over 65% in size
# BAZ2B block: inhibitors of human BAZ2B bromodomain. 360,000 compounds, 4.4% hits. Q9UIF8. Potency, µM (doses to about 114 µM), for the others: at the top dose activity change, negative = inhibition, usual class: inhibitors. AID 504333. AlphaScreen BAZ2B-H3K14Ac peptide displacement; also: % is scaled to controls: 0 for no effect and ±100 for the full control effect; nearly all actives have a fitted effect of over 60% in size
#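 AlphaScreen luminescence quantifies BAZ2B engagement of H3K14Ac peptide; the protein and biotinylated peptide are both at 50 nM final, buffer PBS pH 7.4 with 0.01% Tween-20, all steps at room temperature.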
# JMJD2A Tudor: inhibitors of human JMJD2A Tudor domain. O75164. AlphaScreen JMJD2A-Tudor / H3K4me3 peptide binding. Potency, µM (top dose mostly 114 µM), for the others: at the highest dose activity change, negative = inhibition, actives largely listed as inhibitors. 390,000 compounds, 4.4% hits; also: % is scaled to controls: 0 for no effect and ±100 for the full control effect; nearly all actives have a fitted effect of over 50% in size
# * hit, by the source's call; ? = inconclusive; nt = not tested or not shown; [ ] = dose if it differs, or a comment. Rows were chosen to be rich in hits. Some 11% of all compounds tested hit in one or more screens of this group. Calls follow the shape of the dose curve; as a rule, active = well fitted curve in the direction sought with a large enough effect; inconclusive = small, poorly fitted or top-dose-only effect, or another doubt; inactive = no such curve, though single readings can be large; an effect the other way counts as inactive or inconclusive. Potency is read from the fitted curve at half-maximal effect.
SMILES,VDR inh,HP1b binding inh,G9a block,PLK1 PBD inh,BAZ2B block,JMJD2A Tudor
CCc1nn(Cc2cccc(F)c2)c(=O)c2cc3cc(C)ccc3n12,-4%,28%,-6%[59 µM],nt,5%,8%
CC1=C(C(=O)N(C(C)C)C(C)C)CC(CC(=O)NC(c2ccccc2)c2ccccc2)C(=O)N1Cc1ccc(C(C)(C)C)cc1 (stereo not drawn),nt,nt,nt,-7%,nt,nt
CC(=O)N[C@@H](C)c1nc2ccccc2n1CCCN1CCN(c2nc(-c3ccc(C)cc3)cs2)CC1,-16%,-17%,45µM*,-9%,?,?
COC(=O)c1c(NC(=O)CCCOc2ccc(C)cc2)sc2c1CCCC2,-18%,39%,14µM*,nt,5%,29%
CSc1nc2[nH]c(=O)n(O)c(=O)c2n1Cc1ccccc1,?,-15%,nt,-6%,nt,3.2µM*
Cc1ccc(NC(=S)Nc2cccc3cnccc23)c(C)c1,-2%,-10%,50µM*,?,-22%,-14%
CC(C)N(Cc1ccccc1)C(=O)c1nc(-c2ccc(Cl)cc2)n2c1CCCCC2,11%,-15%,?,nt,35µM*,45µM*
O=c1[nH]c(/C=C\c2ccc(O)c(Cl)c2)nc(O)c1[N+](=O)[O-],4%,19%,50µM*,7%,-22%,-6%
BrC(=C\c1ccccc1)/C=N/N1CCN(Cc2ccccc2)CC1,-9%,?,45µM*,-2%,?,?
CCOC(=O)c1cc(-c2ccc(C)cc2)n(CCC(=O)Nc2ccc(C(C)C)cc2)c1C,4%,25%,0%[59 µM],nt,-17%,-14%
Cc1ccc(C)c(N2N=C(C(=O)OCc3nnc(-c4ccccc4)o3)CCC2=O)c1,-6%,41%,20%[2.33 µM],-8%,-30%,-8%
CCCCN(C)CCNC(=O)c1cc2c(=O)n(C)c3ccccc3c2n1C,-9%,29%,-9%[59 µM],nt,-18%,-31%
O=S(=O)(c1cccc(-c2n[nH]c(=S)n2-c2cccc(C(F)(F)F)c2)c1)N1CCOCC1,-2%,24%,nt,-4%,nt,?
Cc1ccc(C)c(N2CCN(C(=O)CCn3c(=O)[nH]c4ccccc4c3=O)CC2)c1,-4%,-10%,-12%[59 µM],nt,-9%,?
CC[C@H](NC(=O)[C@H](CCC(=O)O)NC(=O)[C@H](CCC(=O)O)NC(=O)[C@H](CC(=O)O[S+](=O)([O-])c1cccc2c(NCCN)cccc12)NC(=O)[C@H](CCC(=O)O)NC(=O)[C@H](CC(=O)O)NC(C)=O)C(=O)ON[C@@H](C)C(=O)N[C@@H](CO)C(=O)N[C@@H](CCCCNC(=O)c1ccc(N=Nc2ccc(N(C)C)cc2)cc1)C(N)=O,10%,nt,nt,nt,nt,nt
CC(=O)Nc1ccc(N=Nc2c(C)[nH]n(C(N)=S)c2=O)cc1,1%,8%,45µM*,?,-11%,-27%
c1cncc(-c2nn3c(Cn4nnc5ccccc54)nnc3s2)c1,?,-22%,13%[2.33 µM],17µM*,14%,-9%
O=C(NCCc1ccccc1)c1ccc(S(=O)(=O)N2CCCCC2)cc1,nt,nt,nt,3%,nt,nt
O=C(c1cccn1-c1nnc(N2CCCC2)s1)N1CCN(c2ccc(F)cc2)CC1,14%,14%,-38%[59 µM],nt,-16%,-18%
CCOc1ccc(CN2C(=O)c3ccccc3Sc3ccc(C(=O)NCc4ccco4)cc32)cc1,-14%,11%,-24%[59 µM],nt,nt,-18%
O=C(CSc1ncn[nH]1)N1N=C2/C(=C/c3ccco3)CCCC2C1c1ccco1 (stereo not drawn),4%,-25%,50µM*,-7%,?,56µM*
CC(=O)Nc1ccc(NC(=O)CSC2=NCCS2)cc1,-23%,58%,?,-23%,-1%,3%
NC(=O)CC(NC(=O)c1ccccc1)c1ccc(N2CCN(c3ccc(F)cc3)CC2)c([N+](=O)[O-])c1 (stereo not drawn),3%,30%,nt,-10%,-12%,-19%
Cc1ccc(C)c(NC(=O)C2C3C=CC(O3)C2C(=O)O)c1 (stereo not drawn),1%,35%,45µM*,4%,-12%,-22%
CCCCN(NC(C)=O)c1nc(Cl)nc(NC(C)C)n1,-1%,17%,50µM*,-2%,0%,-9%
SMILES,VDR inh,HP1b binding inh,G9a block,PLK1 PBD inh,BAZ2B block,JMJD2A Tudor
COC(=O)c1ccc2c(=O)n(CCN3CCOCC3)c(SCC(=O)Nc3ccc(OC)cc3OC)nc2c1,-1%,?,1%[59 µM],2%,-10%,45µM*
CN(C)c1cccc(C(=O)OCC(=O)NC(=O)NCc2ccccc2)c1,9%,8%[57 µM],nt,-5%,nt,-15%
C=CCC(C(=O)NC(C)c1ccccc1)C(=O)NC(C)c1ccccc1 (stereo not drawn),-1%,-5%,33%[0.501 µM],27µM*,-2%,-34%
Cc1ccc(NC(=O)CSc2cn[nH]n2)cc1,-4%,37%,50µM*,-4%,3%,-11%
CN1CCCN(Cc2ccccc2Br)CC1,-9%,?,22µM*,-7%,?,0.89µM*
CCN(C(=O)CSc1nnnn1C)C1CCS(=O)(=O)C1 (stereo not drawn),2%,43%,?,3%,3%,7%
COc1ccc(N2CCN(S(=O)(=O)c3ccc4oc(=O)c5ncn(C)c5c4c3)CC2)cc1,20%,30%,-7%[59 µM],nt,-26%,-6%
O=C(CCS(=O)(=O)c1ccccc1)Nc1ccccn1,-9%,?,?,-3%,-27%,-16%
CCn1c(-c2cc(C3CC3)nc3ccccc23)n[nH]c1=S,-13%,21%,2.2µM*,-23%,-32%,50µM*
Cc1ccc(NC(=O)CCCc2ccccc2)nc1,10%,26%,-5%,-20%,-18%,-12%
Cc1cccc(C2c3[nH]c4ccccc4c3CCN2Cc2cccn2-c2ncccn2)c1 (stereo not drawn),10%,?,nt,-3%,32µM*,50µM*
Cc1cc(C)n2nc(SCc3ccccc3)nc2n1,3%,45%,2%,7%,1%,8%
COc1cc(/C=C2\C(C)=C(C#N)c3nc(N)c(C#N)c(C)c32)ccc1OCC(=O)O,-19%,6%,25µM*,27µM*,56µM*,-31%
O=C(NCCS(=O)(=O)c1ccc(Cl)cc1)c1ccc(F)cc1,?,-15%,4%,21µM*,-2%,?
Cc1ccc(-c2cc(-c3ccccc3)c(C#N)c(SCC(O)CS(=O)(=O)Cc3ccccc3)n2)cc1 (stereo not drawn),?,-2%,?,nt,-8%,-15%
CCOC(=O)c1[nH]c2ccccc2c1NC(=O)c1ccc(S(=O)(=O)N(C)C)cc1,6%,45%,-22%,-13%,3%,-25%
C=CCNC(=O)c1ccc2c(=O)n(CCCN3CCCC3=O)c(=S)[nH]c2c1,-19%,11%,?,-9%,?,50µM*
NCCCC[C@@H](N)C(=O)O,-2%,nt,28%[59 µM],nt,nt,nt
Cc1ccc(-c2csc(/C(C#N)=C(\O)CN3CCN(C(=O)c4ccco4)CC3)n2)cc1,10%,-17%,-47%[12.7 µM],-24%,?,79µM*
O=C(CSc1ncccn1)NC(=O)NCc1ccco1,-3%,27%,-36%,-18%,nt,-30%

# Screening results deposited in PubChem BioAssay by National Center for Advancing Translational Sciences (NCATS).
